Source: PubChem BioAssay
LGR2 antag: Drosophila LGR2 receptor signaling inhibition; HEK293 LGR2, CRE-luciferase, bursicon-stimulated, 4 h; inhibition, % at 9.99 µM; 380,000 compounds, 0.35% hits;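 active = drop in luminescence signal, shown as inhibition above about 50% in the replicate tests, limit read from the data, passing the limit was not always enough; inconclusive = probably only some replicates passing the limit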;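 note: agonist challenge used bursicon conditioned medium at about half maximal strength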
HSP90 refold inh: inhibitors of HSP90 luciferase refolding in rabbit reticulocyte lysate | AID 1789 | 290,000 compounds, 0.91% hits | luciferase refolding luminescence, 3 h | inhibition, % at 5.6 µM;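 active = inhibition above the screen-wide mean plus 3 SD, computed separately per campaign, cut at about 16% in these data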;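 note: 0% = DMSO wells and 100% = 60 µM geldanamycin wells; inhibitors lower the luminescence because luciferase stays unfolded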
TWEAK Fn14 block: blocks TWEAK-Fn14 interaction in a reporter cell assay; TWEAK-stimulated Fn14 reporter cells, luciferase luminescence, 8 h; inhibition, % at 10 µM; 360,000 compounds, 2% hits; AID 1159606; in the data active = inhibition above about 50%
TROY NFkB inh: TROY signaling inhibition | Q293 LMP1-TROYcd NF-kB luciferase reporter, 4 h | inhibition, % at 10 µM | AID 1347056 | 360,000 compounds, 0.98% hits;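 active = compounds whose plate-normalised and pattern-corrected inhibition of the luciferase reporter signal at the single screening dose is 50% or more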
Active calls of the source: *; ? = inconclusive; nt = no result shown. The list is not random: actives were taken first. Their share in the collection is about 2.2%.

SMILES | LGR2 antag | HSP90 refold inh | TWEAK Fn14 block | TROY NFkB inh
C[C@@H]1CCCCO[C@@H](CN(C)C)[C@H](C)CN([C@@H](C)CO)C(=O)c2cc(N(C)C)ccc2O1 | -8 | nt | nt | nt
C[C@H](CO)N1C[C@H](C)[C@@H](CN(C)C(=O)C2CCCCC2)Oc2ncc(-c3cccnc3)cc2C1=O | -15 | nt | nt | nt
Cc1ccc(/C=N/Nc2cn[nH]c(=O)n2)o1 | -2 | 5 | 7 | -26
O=C(CSc1c(Cl)cccc1Cl)N1CCC(c2nc3ccccc3s2)CC1 | nt | -1 | 19 | 51*
Cc1ccc(NC(=O)CSc2ncnc3ccccc23)cc1S(=O)(=O)N1CCCCC1 | 28 | 2 | 72* | 35
Cc1ccc(C(=O)SC2=NCCS2)cc1 | 13 | -1 | 60* | 49
Cc1cc(/C=C2/C(=O)NN(c3ccccc3)C2=O)c(C)n1-c1ccc(O)cc1 | 45 | -2 | 88* | 83*
NC(=S)N/N=C/c1ccccc1OCCSc1ccc(Cl)cc1 | 30 | 4 | 61* | 20
O=C(NCC[C@@H]1CC[C@@H](NC(=O)c2ccccc2F)[C@@H](CO)O1)c1ccc2c(c1)OCO2 | 2 | nt | nt | nt
CCCNC(=O)C[C@@H]1C[C@H]2c3cc(NC(=O)c4cccnc4)ccc3O[C@H]2[C@@H](CO)O1 | -10 | nt | nt | nt
CC(C)[C@@H](N)C(=O)NC[C@H]1O[C@@H](n2cnc3c(=O)[nH]c(N)nc32)[C@H](O)[C@@H]1O | -9 | nt | 7 | -6
O=C(O)CSc1cc(NS(=O)(=O)c2ccc(Cl)cc2)c2ccccc2c1O | 1 | 14 | 94* | 46
O=C(C[C@H]1CC[C@H]2[C@@H](COC[C@@H](O)CN2C(=O)c2cnccn2)O1)NCc1ccc(F)cc1 | -20 | nt | nt | nt
CN1CCN(C(=O)c2ccc(COc3ccc(C(C)(C)C)cc3)o2)CC1 | nt | 5 | -29 | nt
CCCNC(=O)Cn1cnc2sc(C(=O)Nc3ccc4c(c3)OCO4)c(C)c2c1=O | -8 | 0 | -12 | -26
CCc1ccc(OCC(=O)NC(NC(=S)Nc2ccc(Cl)cc2)C(Cl)(Cl)Cl)cc1 (stereo not drawn) | 27 | -4 | 72* | 46
CCNC(=O)C[C@@H]1CC[C@H]2[C@@H](COc3ccc(NC(=O)Nc4cccc(F)c4)cc3C(=O)N2C)O1 | -18 | nt | nt | nt
c1ccc(COc2ccc(OCCCN3CCCC3)cc2)cc1 | ? | 6 | 51* | 35
C#CCn1cc(/C=N/Nc2nc3ccccc3[nH]2)c2ccccc21 | -56 | 6 | 53* | -4
CCCN1C(=O)/C(=C/c2ccc(C)s2)SC1=Nc1ccc(OC)cc1 | -7 | 0 | 8 | 0
COc1ccc(C(=O)Nn2c(C)nc3ccccc3c2=O)cc1OC | 8 | -2 | -8 | 59*
CC(C)N(CC(=O)Nc1ccc(Cl)cc1C(F)(F)F)C(=O)CCl | 3 | -1 | 63* | -5
O=C1C(=Cc2ccncc2)CCCc2ccccc21 | 5 | nt | 12 | -6
COCCn1nnnc1C(c1ccc(OC)cc1OC)N1CCN(c2ccccc2F)CC1 (stereo not drawn) | nt | 1 | 5 | -4
CCNc1nc(NC(C)CC)nc(Oc2ccc(=O)[nH]n2)n1 (stereo not drawn) | 15 | -6 | 87* | -2
SMILES | LGR2 antag | HSP90 refold inh | TWEAK Fn14 block | TROY NFkB inh
C[C@@H]1CN([C@H](C)CO)C(=O)c2cc(NC(=O)Nc3ccccc3)ccc2O[C@@H](C)CCCCO[C@H]1CN(C)C(=O)NC1CCCCC1 | 35 | nt | nt | nt
Cc1ccc(S(=O)(=O)/N=C2\C=C(NS(=O)(=O)c3ccccc3)C(=O)c3ccccc32)cc1 | 11 | nt | 6 | -27
CN(C)S(=O)(=O)c1ccc(C(=O)Nc2nc(-c3cccs3)cs2)cc1 | -16 | 5 | 56* | 55*
O=C(CCCO)NC1Cc2ccccc2C1 | 0 | 3 | 60* | 2
Cc1cc(C(=O)N/N=C/c2cccnc2)n[nH]1 | -4 | 1 | -5 | -25
c1ccc2c(NCCCN3CCOCC3)c3ccccc3nc2c1 | 90* | -5 | nt | nt
O=C1c2ccccc2-c2nnc(-c3ccc(O)cc3)cc21 | 24 | 11 | 9 | -19
O=C(C[C@H]1CC[C@@H](NC(=O)Nc2ccc3c(c2)OCO3)[C@H](CO)O1)NCc1ccccc1 | 21 | nt | nt | nt
CCN1C(=O)CS/C1=N\S(=O)(=O)c1ccc(Cl)cc1 | -13 | 3 | 3 | -1
O=C(N/C(=C/c1cccs1)C(=O)N1CCCCCC1)c1ccccc1 | 2 | 0 | 1 | -3
COc1ccc(CCNC(=O)COC(=O)C23CC4CC(CC(Br)(C4)C2)C3)cc1 | nt | -2 | 70* | 11
Nc1ccc(OC(=O)Nc2ccc(O)cc2)cc1 | -33 | 3 | 66* | -4
Cc1nc(NC(=O)CN2CCN(c3ccccc3F)CC2)sc1C(=O)N(C)C | 7 | 16* | 4 | -6
COc1ccc(S(=O)(=O)Nc2ccc3c(c2)CC(=O)N([C@@H](C)CO)C[C@H](C)[C@H](CN(C)S(=O)(=O)c2ccccc2)O3)cc1 | -1 | nt | nt | nt
CCOC(=O)C(NCc1ccco1)(NC(=O)c1ccccc1)C(F)(F)F (stereo not drawn) | nt | 0 | 87* | 14
CCn1c(C)cc(C=C2C(=O)c3ccccc3C2=O)c1C | -4 | 4 | 54* | 31
COc1cc(/C=C2\C(=O)N(c3ccc(NC(C)=O)cc3)N=C2c2ccccc2)ccc1O | -3 | 16* | 7 | -17
Clc1ccc(-c2csc(=Nc3cccnc3)n2CCCn2ccnc2)cc1Cl | nt | 0 | 66* | 46
c1ccc(-c2noc(-c3ccc4c(c3)OCO4)n2)nc1 | nt | 41* | 101* | 85*
O=C(Nc1ccccc1)Nc1cccc(Cl)c1 | nt | 3 | -23 | -26
COc1ccccc1CNc1nc(NCc2ccccc2OC)c2sccc2n1 | 31 | nt | 42 | 57*
O=C(COc1ccc(Cl)cc1Cl)Nc1ccccc1F | -39 | nt | 55* | -7
CCC1CCCCN1CC(=O)c1c(C)[nH]c2ccccc12 (stereo not drawn) | 9 | 2 | 24 | -7
CC(C)OC(=O)CNc1n[nH]c(=S)[nH]c1=O | -5 | 17* | -3 | 9
O=C(Nc1ccc(F)cc1)N1C[C@H]2[C@@H](c3ccccc31)[C@H](CO)N2C(=O)c1ccccc1F | -5 | nt | nt | nt
SMILES | LGR2 antag | HSP90 refold inh | TWEAK Fn14 block | TROY NFkB inh
C[C@@H]1CN([C@@H](C)CO)C(=O)c2cc(NC(=O)C3CCCCC3)ccc2O[C@@H]1CN(C)S(C)(=O)=O | 22 | nt | nt | nt
CN(C)C(=O)c1cc([N+](=O)[O-])ccc1O | 27 | -1 | -3 | -1
COc1ccc2c(c1)/C(=C/c1cc(OC)c(OC)c(OC)c1)C(=O)N2 | 18 | nt | 57* | 27
O=c1c2c(nc3cc(-c4ccccc4)[nH]n13)CCS2 | nt | -7 | 13 | 21
Cc1ccc2[nH]c3c(NCc4ccco4)ncnc3c2c1 | nt | -2 | 44 | -21
Cc1ccc(C(=O)N2c3ccccc3N(Cc3ccccc3)C(=O)C2(C)C)cc1 | 0 | 6 | 53* | 36
CN(C)C(CNC(=O)CSc1nnc(-c2ccco2)o1)c1ccccc1 (stereo not drawn) | nt | 2 | 98* | 1
C[C@@H]1CN([C@H](C)CO)C(=O)CCCn2nncc2CO[C@@H]1CN(C)Cc1ccc(C(=O)O)cc1 | -9 | nt | nt | nt
O=C(Nc1ccccc1-c1nnn(CC(=O)N2CCc3ccccc3C2)n1)C1CCC1 | nt | -3 | 71* | nt
